PubChem BioAssay (NCATS)
Records with an inconclusive call do not appear. Activity calls are given as the source filed them. Calls come from the whole dose curve; as a rule, active = well fitted inhibition curve with a large enough effect; inconclusive = small, poorly fitted or top-dose-only effect; inactive = flat fitted curve, though single readings scatter.

test system: Zika virus NS2B-NS3 protease; assay: Primary screen GU AMC qHTS for Zika virus inhibitors (AID 1347154); conditions: Zika NS2B-NS3 unlinked protease, AMC fluorogenic substrate; series mostly up to 54.1 µM; activity change, negative = inhibition: at the top concentration;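 note: 0% = no-inhibitor control and -100% = no-enzyme control; nearly all actives have a fitted effect of over 70% in size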
Outline: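 Unlinked Zika NS2B hydrophilic domain/NS3 protease domain noncovalent complex (25 nM final) in 10 mM Tris-HCl pH 8.0, 0.01% Tween 20, with AMC peptide substrate. Fluorescence (ex 340, em 450 nm) change over 15 min, room temperature; percent inhibition fitted to 4-parameter Hill equation.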

SMILES	activity change, negative = inhibition
CCN1CCCC1CN (stereo not drawn)	3.45% (inactive)
O=C(c1ccccc1)c1ccccc1	3.54% (inactive)
CCCCC(CC)CNC(=O)CC(C)OC(=O)CCC(=O)O (stereo not drawn)	-1.51% (inactive)
Nc1ccc(C(=O)OCC(O)CO)cc1 (stereo not drawn)	-4.17% (inactive)
CC(Oc1c(Cl)cccc1Cl)C1=NCCN1 (stereo not drawn)	-7.87% (inactive)
Cc1cccc(N(C)C(=S)Oc2ccc3c(c2)C2CCC3C2)c1 (stereo not drawn)	-4.47% (inactive)
CN(C)CCOC(c1ccccc1)c1ccc(Br)cc1 (stereo not drawn)	5.27% (inactive)
CCOC(=O)CN1CCCC1=O	-3.73% (inactive)
CCOc1c(N2CCOCC2)cnn(C)c1=O	-5.93% (inactive)
CCCCC(CC)COC(=O)c1ccccc1C(=O)O (stereo not drawn)	-9.51% [at 104 µM] (inactive)
CC1(C)OC(=O)Nc2ccc(Br)cc21	0.346% (inactive)
CC(CC1c2ccccc2CCc2ccccc21)CN(C)C (stereo not drawn)	-6.48% (inactive)
O=C(O)CCC(=O)OC[C@@H](NC(=O)C(Cl)Cl)[C@H](O)c1ccc([N+](=O)[O-])cc1	-3.41% (inactive)
CC(=O)OCC(=O)[C@@]1(O)[C@H](OC(C)=O)C[C@H]2[C@@H]3CCC4=CC(=O)C=C[C@]4(C)[C@@]3(F)[C@@H](O)C[C@@]21C	-3.83% (inactive)
Cc1ccc2c(Cl)cc(Cl)c(O)c2n1	-2.51% (inactive)
CC(C)(C)NCC(O)COc1ccccc1OCC1CCCO1 (stereo not drawn)	-6.03% (inactive)
Cc1cnc(NS(=O)(=O)c2ccc(N)cc2)nc1	3.57% (inactive)
NS(=O)(=O)c1cc(C(=O)NN2C[C@H]3[C@H]4CCC(C4)[C@H]3C2)ccc1Cl	3.41% (inactive)
Clc1ccc2c(c1)Nc1ccccc1S2	-6.51% (inactive)

SMILES	activity change, negative = inhibition
CC(=O)c1cc2ccccc2s1	1.39% (inactive)
CC(C)=CCNc1ncnc2c1ncn2[C@@H]1O[C@H](CO)[C@@H](O)[C@H]1O	5.21% (inactive)
Cc1ccccc1N1CCN(CCc2nnc3n2CCCC3)CC1	-1.11% (inactive)
CC(NC(CCc1ccccc1)C(=O)O)C(=O)N1C(=O)N(C)CC1C(=O)O (stereo not drawn)	8.19% (inactive)
O=C(OCC(COC(=O)c1cccnc1)(COC(=O)c1cccnc1)COC(=O)c1cccnc1)c1cccnc1	-2.77% (inactive)
O=C(O)Cn1c(=O)n(Cc2ccc(Br)cc2F)c(=O)c2ccc(Cl)cc21	-2.43% (inactive)
CNC(=O)c1cnn(-c2nc(N)c3ncn([C@@H]4O[C@H](CO)[C@@H](O)[C@H]4O)c3n2)c1	-5.9% (inactive)
Cc1ccc(-c2ccccc2C#N)cc1	-4.98% (inactive)
Cn1cc(S(C)=O)c(=O)c2ccc(F)cc21 (stereo not drawn)	-7.17% (inactive)
CC(=O)[C@@]1(O)CC[C@H]2[C@@H]3C[C@H](C)C4=CC(=O)CC[C@]4(C)[C@H]3CC[C@@]21C	-1.87% (inactive)
O=C(O)Cn1cnnn1	2.08% (inactive)
Cc1onc(-c2ccccc2)c1C(=O)Cl	-0.96% (inactive)
Oc1cccc2[nH]ccc12	-2.06% (inactive)
CC[C@@H]([C@H](C)O)n1ncn(-c2ccc(N3CCN(c4ccc(OC[C@@H]5CO[C@@](Cn6cncn6)(c6ccc(F)cc6F)C5)cc4)CC3)cc2)c1=O	0.377% (inactive)
C1N2CN3CN1CN(C2)C3	-2.2% (inactive)
O=C1CCCc2c(O)cccc21	3.23% (inactive)
COc1cc(S(N)(=O)=O)cc(C(=O)O)c1OC	5.1% (inactive)
CN=C(N)NC(=O)Nc1c(C)cccc1C	-6.62% (inactive)
CCCCCCn1c(=O)c2c(ncn2C)n(C)c1=O	5.34% (inactive)
